TTR transcr act – TTR transcription activators in neuroblastoma reporter cells, primary screen, cell-based, luminescence, SH-SY5Y, TTR promoter Gaussia luciferase; 100% = recombinant luciferase protein wells; activation, % at 16.7 µM; actives 1.3% (n = 92,000); AID 1117267, 2014;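 active = activation above the mean of all tested compounds plus 3 SD, cut at about 9.5% in these data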;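 note: cells exposed to compounds for one day before reading; 0% = median of all test compound wells on the plate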
TTR inh HuH7 – TTR promoter reporter inhibitors in hepatoma cells, counter-screen for TTR transcription activator project, cell-based, luminescence, HuH7 hepatoma; shares compounds with TTR transcr act; actives 4% (n = 1,100); AID 1117279, 2014; HuH7 TTR promoter-Gaussia luciferase reporter; inhibition, % at 16.7 µM;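 active = average inhibition above the solvent-only control wells' mean plus 3 SD, cut at about 15% in these data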;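 note: 0% = cells with DMSO only and 100% = cells with inhibitor control FD; inhibitors lower well luminescence so higher value means more inhibition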
TTR up confirm – TTR transcription activators, retest, confirmation, cell-based, luminescence, SH-SY5Y, triplicate; shares compounds with TTR transcr act; SHSY5Y TTR promoter Gaussia luciferase; 100% = purified Lucia enzyme wells, no cells; activation, % at 16.7 µM; 1,100 tested, under 10 active;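 active = mean activation above a set limit taken from the earlier primary screen, cut at about 11% in these data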;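 note: 0% = DMSO-treated cells and 100% = recombinant Lucia luciferase without cells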
The depositor's hits bear a star. This is one part of a sample in which hits are shown more often than they occur.

CCCC1CCC2(CCCN2CCOC(=S)Nc2ccccc2)CC1 (stereo unspecified) was read as TTR transcr act -3.
`FC(F)(F)c1ccccc1NC(=S)OCCN1CCCC12CCC(c1ccccc1)CC2` (stereo unspecified) gave TTR transcr act 1.
Screening C=CCN(C(=O)[C@@H](C)[C@@H](O)c1ccc(Cl)cc1)c1ccccc1 returned TTR transcr act 0.
Screening O=C(NCc1ccccc1)OC1CC2CC1[C@H]1CCCCN1C2 (stereo partly specified) returned TTR transcr act 0.
For O=C(CCS(=O)(=O)c1ccc(Br)cc1)N1CCN(Cc2ccccc2)CC1 the results were TTR transcr act -1.
Screening CC(C)[C@@H]1C(=O)N[C@H](Cc2cn(S(=O)(=O)c3ccccc3)c3ccccc23)C(=O)N1C returned TTR transcr act -1.
`O=C(O)Cc1csc2ccccc12` gave TTR transcr act 12*, TTR inh HuH7 -10 and TTR up confirm 1.
`CSc1ncccc1C(=O)OCc1c(F)cccc1Cl` gave TTR transcr act 0.
For CC(=O)Nc1cccc(-c2ccnc3c2CC(C(=O)Nc2cccc(NS(C)(=O)=O)c2)O3)c1 (stereo unspecified) the results were TTR transcr act 17*, TTR inh HuH7 -22 and TTR up confirm 1.
CCOC(=O)CCSc1nc(C)c2cc(C)c(C)cc2n1 was read as TTR transcr act 15*, TTR inh HuH7 -5 and TTR up confirm -2.
CCc1ccn2cc(-c3cc(-c4ccccc4)no3)nc2c1 was read as TTR transcr act -5.
Cc1ccc(S(=O)(=O)N(C)C)cc1NC(=O)CSc1ccc2c(c1)OCCO2 was read as TTR transcr act 2.
For CN=C1NC(=O)/C(=C\c2cc(C)n(-c3ccccc3F)c2C)S1 the results were TTR transcr act 3.
CN(Cc1ccc(Cl)cc1Cl)C(=O)Cc1ccc(S(=O)(=O)N2CCOCC2)s1 was read as TTR transcr act 20*, TTR inh HuH7 -6 and TTR up confirm -1.
CC(C)(C)OC(=O)[C@H](Cc1ccccc1)NCC(=O)OCc1ccc(C(=O)NCc2ccccc2)cc1 was read as TTR transcr act -1.
CCOc1cc(CNCCCN2CCOCC2)ccc1OCC(=O)NC(C)(C)C was read as TTR transcr act 1.
Cc1ccc(C(=O)Nc2ccc3c(c2)CCC3)cc1 was read as TTR transcr act 0.
`O=C(C1CCCCC1)N1C[C@H](n2cc(-c3ccc(F)cc3)nn2)[C@@H](O)C[C@@H]1c1ccccc1` gave TTR transcr act 13*, TTR inh HuH7 -7 and TTR up confirm -1.
`O=C(NCCO)[C@H](Cc1ccccc1)NC1(C(=O)NCCc2c[nH]c3ccccc23)CCCCC1` gave TTR transcr act 4.
COc1ccc(N(C(=O)CNC(=O)c2cccs2)C(C(=O)NC2CCCC2)c2ccncc2)cc1 (stereo unspecified) was read as TTR transcr act -1.
For O=C(c1ccccc1)c1cccs1 the results were TTR transcr act 1.
For CC(C)(C)OC(=O)C1[C@H](O)C=CC[C@H]1S(=O)c1ccccc1 (stereo partly specified) the results were TTR transcr act 0.
Screening COC(=O)c1ccc(COC(=O)c2cccnc2Cl)cc1 returned TTR transcr act -1.
Screening N[C@H]1CC[C@@H]2SC[C@@H](C(=O)O)N2C1=O returned TTR transcr act 2.
COC(=O)c1cc(OC)nc(OC)c1 was read as TTR transcr act 16*, TTR inh HuH7 -13 and TTR up confirm 2.
For C[C@H]1CN([C@@H](C)CO)C(=O)CCCn2cc(nn2)CO[C@@H]1CN(C)S(=O)(=O)c1ccc(Cl)cc1 the results were TTR transcr act 3.
Screening CCn1c(=O)c([N+](=O)[O-])c(NCCc2ccc(OC)c(OC)c2)c2ccccc21 returned TTR transcr act -2.
COc1ccc(CNC2CCC23CCC(c2ccccc2)CC3)cc1OC (stereo unspecified) was read as TTR transcr act 0.
Cc1cccc(Oc2ccc(C(=O)NC3CCSC3=O)cn2)c1C (stereo unspecified) was read as TTR transcr act 14*, TTR inh HuH7 -2 and TTR up confirm -1.
Screening CCCC1CCC2(CC1)CCC2OC(=S)Nc1ccc(N(C)C)cc1 (stereo unspecified) returned TTR transcr act 2.
For O=C1CCC[C@H]2C[C@H](NCc3cccnc3)CC[C@]23CCCN13 the results were TTR transcr act 2.
For Cc1ccc(C)c(S(=O)(=O)N2CCC3(CC2)OCCO3)c1 the results were TTR transcr act -1.
Screening Cc1ccc2cccc(S(=O)(=O)Nc3ccc4c(c3)OCO4)c2n1 returned TTR transcr act 14*, TTR inh HuH7 -19 and TTR up confirm 2.
Screening Cc1cc(OCc2cc3c(cc2Cl)OCO3)c2c(C)cc(=O)oc2c1 returned TTR transcr act 11*, TTR inh HuH7 -17 and TTR up confirm 1.
Screening CO[C@H]([C@H](C)/C=C/N(C)C=O)[C@@H](C)C(O)CC[C@H](C)[C@H](O)[C@H](C)[C@H]1OC(=O)/C=C/C(C)=C/C[C@H](O)C[C@@H]2C=CC[C@@H](C[C@H](OC)[C@@]3(CO3)[C@@H](OC)C[C@@H](OC)[C@@H]1C)O2 (stereo partly specified) returned TTR transcr act -1.
For CCN1C(=O)N(c2cccc3ccccc23)C(C)=CC1(C)C the results were TTR transcr act 28*, TTR inh HuH7 -6 and TTR up confirm -1.
CC(=O)c1cccc(Nc2nc(N3CCOCC3)nc(N3CCOCC3)n2)c1 was read as TTR transcr act 0.
For COc1cccc(CN2CCNC(=O)C2CC(=O)NC2CCCCCCC2)c1 (stereo unspecified) the results were TTR transcr act -2.
`Cn1c(=O)c2c(nc(CN3CCN(C(=O)c4ccco4)CC3)n2CCCO)n(C)c1=O` gave TTR transcr act 2.
For CC(C)NC(=O)c1nc2c(nnn2Cc2cccc(Cl)c2)c(=O)[nH]1 the results were TTR transcr act -2.
Screening CCOc1ccc(-c2cc(C(C)=O)c3n(c2=O)CCC3)cc1 returned TTR transcr act 0.
`C[C@H]1[C@@H](OC(=O)Oc2ccc([N+](=O)[O-])cc2)CC[C@@]23CCCN2C(=O)CCC[C@@H]13` gave TTR transcr act 0.
CCC[C@H]1[C@@H](OC(=O)NCc2ccc(Cl)cc2)CC[C@@]23CCCN2C(=O)CCC[C@@H]13 was read as TTR transcr act 1.
`CCOc1ccccc1/C=C/c1cc(C(=O)O)c2ccccc2n1` gave TTR transcr act 35*, TTR inh HuH7 -20 and TTR up confirm 1.
For O=C1CCC[C@H]2C[C@H](NCc3cccc(F)c3)CC[C@]23CCCN13 the results were TTR transcr act 0.
For O=C1CCC[C@H]2C[C@H](NCc3ccc(Br)cc3)CC[C@]23CCCN13 the results were TTR transcr act 0.
CCCCc1ccc(NC(=S)N2CCN(C)CC2)cc1 was read as TTR transcr act 7.
O=C1CCCN2N=C(SCC(=O)Nc3nccs3)SC2=N1 was read as TTR transcr act -1.
